The campaign covered roughly 39,000 compounds. About 500 (1.3%) were called active. This excerpt belongs to a sample that is enriched for actives.

This assay has as its system S. aureus RN4220. Description: growth inhibition call (relative growth <= 0.2). Conditions: 50 µM.
On to `C=C(C)[C@@H]1CCC(C)=C[C@H]1c1c(O)cc(CCCCC)cc1O`, for which the growth inhibition call was “active”.
In the case of `c1nc(N2CCN3CCC[C@H]3C2)c2[nH]cnc2n1`, the growth inhibition call was “inactive”.
Regarding `CCC1=C[C@@H]2[C@H](C1)C[C@]2(CN)CC(=O)O`, the growth inhibition call is “inactive”.
With `CN(C)C(=O)Oc1ccc[n+](C)c1.[Br-]`, the growth inhibition call is “inactive”.
For `Clc1cc2c(cc1Cl)Oc1cc(Cl)c(Cl)cc1O2`, the growth inhibition call is “inactive”.
On to `COc1ccc2c(c1)C[C@H](N)C2`, for which the growth inhibition call was “inactive”.
In the case of `C[C@@]1(O)[C@H](O)[C@@H](CO)O[C@H]1n1ccc2c(N)ncnc21`, the growth inhibition call is “inactive”.
As to `c1ccc2sc(C3(N4CCCC4)CCCCC3)cc2c1`, the growth inhibition call was “inactive”.
As to `O=C1O[C@H]2CN[C@@H]1C2`, the growth inhibition call was “inactive”.
As for `CC12CCC(O)CC1CCC1C2CC(O)C2(C)C(C3=CC(=O)OC3)CCC12O` (configuration not stated), the growth inhibition call is “inactive”.
As for `CC=Cc1ccc2c(c1)OCO2`, the growth inhibition call is “inactive”.
The value for `CN(C)C(=S)SSC(=S)N(C)C` was “active”.
As for `CC1=CC(=O)c2c(O)cccc2C1=O`, the growth inhibition call was “active”.
As to `Cc1nc2c(=O)n(C)c(=O)nc-2n(C)n1`, the growth inhibition call was “inactive”.
`O=C1[O][SbH]23[O]C(=O)C([O]2)C2[O][SbH]4([O]C(=O)C([O]4)C1[O]3)[O]C2=O`: the growth inhibition call is “inactive”.
For the molecule `C[C@@H]1CN([C@H](C)CO)C(=O)CCCn2nncc2CO[C@@H]1CN(C)C(=O)Oc1ccc2ccccc2c1`, the growth inhibition call is “inactive”.
`NC(=O)c1cc([N+](=O)[O-])cc([N+](=O)[O-])c1`: the growth inhibition call is “inactive”.
Consider `C=C1[C@@H](C)[C@H]2[C@H](Cc3ccccc3)NC(=O)[C@]23[C@H](OC(C)=O)/C=C/[C@](C)(O)C(=O)[C@@H](C)C/C=C/[C@H]3[C@@H]1O`, for which the growth inhibition call was “inactive”.
For `CC(=O)[O][Cd][O]C(C)=O`, the growth inhibition call was “active”.
Turning to `O=[N+]([O-])C(Br)(CO)CO` [listing 2 of 2 here], the growth inhibition call is “active”.
As to `N#Cc1nn(-c2c(Cl)cc(C(F)(F)F)cc2Cl)c(N)c1S(=O)C(F)(F)F` (configuration not stated), the growth inhibition call was “inactive”.
The value for `C[C@@]12NC(=O)CN1CCc1ccccc12` was “inactive”; that for `Cc1nc(-c2ccc(-c3ccc(C(=O)N4CCc5cc6c(cc54)C4(CCN(C)CC4)CO6)cc3)c(C)c2)no1` was “active”; that for `O[C@H]1[C@H](O)[C@@H](O)CN2CC[C@H](O)[C@H]12` was “inactive”.
Consider `CC(=O)[O][PbH2][O]C(C)=O`, for which the growth inhibition call is “inactive”.
In the case of `COC(=O)C[C@@H]1CC[C@@H]2NC[C@H](O)COC[C@H]2O1`, the growth inhibition call is “inactive”.
For `CCCC[C@@H](C)[C@@H](OC(=O)C[C@@H](CC(=O)O)C(=O)O)[C@H](C[C@@H](C)C[C@H](O)CCCC[C@@H](O)C[C@H](O)[C@H](C)N)OC(=O)C[C@@H](CC(=O)O)C(=O)O`, the growth inhibition call was “inactive”.
Take `CCC1(C2OC(C3OC(O)(CO)C(C)CC3C)CC2C)CCC(C2(C)CCC3(CC(O)C(C)C(C(C)C(OC)C(C)C(=O)[O-])O3)O2)O1.[Na+]` (configuration not stated): the growth inhibition call was “active”.
Regarding `CC(=CCn1c[n+](C)c2c(N)ncnc21)CCC1(C)C(C)CCC2(C)C(C)=CCCC21.[Cl-]` (configuration not stated), the growth inhibition call is “active”.
`Oc1ccccc1N1CCNCC1`: the growth inhibition call is “inactive”.
Turning to `OCCN1CC2(CCN(c3nccs3)C2)C1`, the growth inhibition call was “inactive”.
As for `COP(=S)(OC)Oc1cc(Cl)c(Cl)cc1Cl`, the growth inhibition call was “active”.
The value for `Oc1c(Cl)c(Cl)c(Cl)c(Cl)c1Cl` was “active”; that for `C[C@H](O)[C@@]12[C@H]3CC=C[C@@H]1N2CC3` (some centres not stated) was “inactive”; that for `O=C(O)C(Cl)Cl.[NaH]` was “inactive”.
For the molecule `CCN(CC)S(=O)(=O)c1ccc(Cn2nc(C(=O)Nc3ccc(N4CCCCC4)cc3)c3ccccc32)cc1`, the growth inhibition call was “inactive”.
Turning to `C[C@H]1CN([C@@H](C)CO)C(=O)CCCn2nncc2CO[C@H]1CN(C)C(=O)Oc1ccc2ccccc2c1`, the growth inhibition call is “inactive”.
The value for `O=C([O-])Cc1ccccc1.[Na+]` was “inactive”; that for `Oc1cc(Cl)ccc1Oc1ccc(Cl)cc1Cl` [listing 1 of 2 here] was “active”; that for `Oc1cc(Cl)ccc1Oc1ccc(Cl)cc1Cl` [listing 2 of 2 here] was “inactive”.
Next, `Oc1ccc(Cl)cc1Cc1cc(Cl)ccc1O`: “inactive”; `O=C(c1ccccc1)C12CN3CN(CN(C3)C1)C2`: “inactive”; `CCC(COC(=O)c1cc(OC)c(OC)c(OC)c1)(c1ccccc1)N(C)C.O=C(O)C=CC(=O)O` (configuration not stated): “inactive”.
Regarding `CCOP(=S)(OCC)Oc1nc(Cl)c(Cl)cc1Cl`, the growth inhibition call was “inactive”.
The value for `CCCCOC(=O)c1ccccc1C(=O)OCCCC` was “inactive”; that for `NC(=O)[C@H]1CNC(=O)C1` was “inactive”; that for `O=[N+]([O-])C(Br)(CO)CO` [listing 1 of 2 here] was “active”.
On to `C[N+]1(C)C2CC(OC(=O)C(CO)c3ccccc3)CC1C1OC12.[Br-]` (configuration not stated), for which the growth inhibition call was “inactive”.
Regarding `CN1CC2(CNC2)OCCS1(=O)=O`, the growth inhibition call is “inactive”.
Regarding `C[C@@H]1CN([C@@H](C)CO)C(=O)CCCn2cc(nn2)CO[C@@H]1CN(C)C(=O)Oc1cccc2ccccc12`, the growth inhibition call is “inactive”.
In the case of `CC(C)[N+](C)(CCC(C(N)=O)(c1ccccc1)c1ccccc1)C(C)C.[I-]`, the growth inhibition call is “inactive”.
The value for `C=CCOC(Cn1ccnc1)c1ccc(Cl)cc1Cl.O=S(=O)(O)O` (configuration not stated) was “active”.
On to `CCCCOC(=O)C1=CC(=O)CC(C)(C)O1`, for which the growth inhibition call is “inactive”.
Next, `C#CCOS(=O)OC1CCCCC1Oc1ccc(C(C)(C)C)cc1` (configuration not stated): “inactive”; `CN(C)[C@@H]1C(=O)C(C(N)=O)=C(O)[C@@]2(O)C(O)=C3C(=O)c4c(O)cccc4[C@](C)(O)[C@H]3C[C@@H]12`: “active”; `COC(=O)[C@@H](N)CCCNC(N)=N[N+](=O)[O-]`: “inactive”.
For the molecule `CN(C)[C@@H]1C(=O)[C@H](C(N)=O)C(=O)[C@@]2(O)C(=O)[C@@H]3C(=O)c4c(O)cccc4[C@@](C)(O)[C@H]3C[C@@H]12`, the growth inhibition call is “active”.
Turning to `CC1=C2CC3C(CC=C4CC(O)CCC43C)C2CCC12OC1CC(C)CNC1C2C` (configuration not stated), the growth inhibition call is “inactive”.
As to `Cc1ccc(OC(=O)N(C)C[C@H]2OCc3ccccc3-c3c(n(C)c4ccccc34)C(=O)N([C@@H](C)CO)C[C@@H]2C)cc1`, the growth inhibition call is “inactive”.
For `Cc1cc2c(C(C)C)c(O)c(O)c(C=O)c2c(O)c1-c1c(C)cc2c(C(C)C)c(O)c(O)c(C=O)c2c1O`, the growth inhibition call is “inactive”.
For `CC(C)(CN)CNc1ccc([N+](=O)[O-])c2cccnc12`, the growth inhibition call is “inactive”.
On to `CC(=O)NN1Cc2ccccc2C1=N`, for which the growth inhibition call was “inactive”.
For the molecule `Cn1ncnc2c(=O)n(C)c(=O)nc1-2`, the growth inhibition call was “inactive”.
As to `O=C1[O][SbH]23[O]C(=O)[C@H]([O]2)[C@H]2[O][SbH]4([O]C(=O)[C@H]([O]4)[C@H]1[O]3)[O]C2=O`, the growth inhibition call is “active”.
For the molecule `CN1C(=O)C(O)N=C(c2ccccc2)c2cc(Cl)ccc21` (configuration not stated), the growth inhibition call was “inactive”.
Take `COc1cc2c3cc1Oc1c(OC)c(OC)cc4c1[C@@H](Cc1cccc(c1)Oc1ccc(c(O)c1)C[C@@H]3N(C)CC2)N(C)CC4`: the growth inhibition call is “inactive”.
For `CC1=C(O)C(=O)C=C2C1=CC=C1C2(C)CCC2(C)C3CC(C)(C(=O)O)CCC3(C)CCC12C` (configuration not stated), the growth inhibition call was “inactive”.
For `CNC(=O)Oc1ccc2c(c1)C1(C)CCN(C)C1N2C.O=S(=O)(O)O` (configuration not stated), the growth inhibition call is “inactive”.
Next, `CC(C)[C@@H](Br)C(=O)NC(N)=O`: “inactive”; `CC[C@@H](C)C(=O)O[C@H]1[C@H](O)[C@H]2[C@@H](CN3C[C@@H](C)CC[C@@H]3[C@@]2(C)O)[C@H]2C[C@]34O[C@]5(O)[C@@H](OC(=O)[C@@](C)(O)CC)CC[C@@]3(C)[C@@H]5[C@@H](OC(C)=O)[C@@H](OC(C)=O)[C@@H]4[C@@]21O`: “inactive”.
As for `CNCC(=O)c1ccc(O)c(O)c1`, the growth inhibition call is “inactive”.
In the case of `O=C1C=CC(=O)c2c(O)cccc21`, the growth inhibition call was “inactive”.
On to `Cc1noc(C)c1CN1CCNCC1`, for which the growth inhibition call was “inactive”.
On to `CC[C@@H](C(=O)[C@@H](C)[C@@H](O)[C@H](C)[C@@H]1O[C@@H]([C@@H](CC)C(=O)O)CC[C@@H]1C)[C@H]1O[C@]2(C=C[C@@H](O)[C@]3(CC[C@@](C)([C@H]4CC[C@](O)(CC)[C@H](C)O4)O3)O2)[C@H](C)C[C@@H]1C`, for which the growth inhibition call is “active”.
`CC(C)[C@@H]1NC[C@@H]2CCCN2C1=O`: the growth inhibition call was “inactive”.
Take `COC(=O)C(c1ccccc1)C1CCCCN1.Cl` (configuration not stated): the growth inhibition call was “inactive”.
For the molecule `O=c1cccc2n1C[C@@H]1C[C@H]2CN(CCO)C1`, the growth inhibition call was “inactive”.
Take `COc1cccc2c1C(=O)c1c(O)c3c(c(O)c1C2=O)C[C@@](O)(C(=O)CO)C[C@@H]3O[C@H]1C[C@H](N2CCO[C@H](OC)C2)[C@H](O)[C@H](C)O1`: the growth inhibition call is “active”.
`O=[N+]([O-])c1cc(O)c(O)c([N+](=O)[O-])c1`: the growth inhibition call is “inactive”.
For the molecule `CCCCCCCCCC(=O)O[C@@H]1[C@@H](C)[C@]2(O)[C@@H](C=C(CO)C[C@]3(O)C(=O)C(C)=C[C@@H]23)[C@@H]2C(C)(C)[C@@]12OC(=O)CCCCCCCCC`, the growth inhibition call is “inactive”.
For the molecule `Cl.Oc1noc2c1CCNC2`, the growth inhibition call is “inactive”.
Next, `CCCCCCCCCc1ccc(O)cc1`: “inactive”.
For the molecule `NCCc1nnc2n1CCCCC2`, the growth inhibition call was “inactive”.
For the molecule `Cc1[nH]c2ccc(O)cc2c1CCN`, the growth inhibition call was “inactive”.
As for `O=C(NCNC(=O)N[C@H]1C(=O)NC(=O)N1CO)N[C@H]1C(=O)NC(=O)N1CO`, the growth inhibition call is “inactive”.
`C[CH2][Hg][S]c1ccccc1C(=O)[O-].[Na+]`: the growth inhibition call was “active”.
With `CN(C)[C@@H]1C(=O)[C@@H](C(N)=O)C(=O)[C@@]2(O)C(=O)[C@H]3C(=O)c4c(O)ccc(Cl)c4[C@@](C)(O)[C@H]3C[C@@H]12`, the growth inhibition call is “active”.

These data come from the antibiotic and cytotoxicity screens of Wong et al. (2023).
